HTT promoter inh = Primary qHTS for Identification of Small Molecule Inhibitors of Huntingtin Promoter Activity. HEK293 HTT promoter firefly luciferase reporter, 24 h. Potency, µM (series often up to 57.5 µM), usual class: inhibitors. 48,000 compounds, 0.93% hits. AID 1508623, 2021; further: nearly all actives have a fitted effect of over 50% in size
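HEK293 luciferase promoter-reporter cells (2,500/well) plated 24 h, then compounds added at up to 57.5 uM final for 24 h at 37 °C. Firefly luminescence by Dual-Glo, normalized to vehicle (0%) and zero RLU (-100%).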
NTMT1 inhibitor = Primary qHTS for Inhibitors of N-terminal methyltransferase 1 (NTMT1): MTaseGlo Assay. 59,000 compounds, 2.5% hits. Potency, µM (series often up to 114 µM), usual class: inhibitors. N-terminal Xaa-Pro-Lys N-methyltransferase 1 (Homo sapiens), Q9BV86. NTMT1 MTase-Glo SAH luminescence, purified enzyme. AID 1645870, 2021; further: nearly all actives have a fitted effect of over 65% in size
Target sequence (Q9BV86 whole entry, looked up): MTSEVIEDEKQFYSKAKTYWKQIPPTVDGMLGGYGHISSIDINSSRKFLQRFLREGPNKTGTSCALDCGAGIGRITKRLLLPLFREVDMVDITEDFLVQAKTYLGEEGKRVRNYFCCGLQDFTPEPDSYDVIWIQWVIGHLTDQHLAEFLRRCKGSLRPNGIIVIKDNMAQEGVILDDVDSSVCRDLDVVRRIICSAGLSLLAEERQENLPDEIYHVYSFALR
HTT-AS act = Primary qHTS for Identification of Small Molecule Activators of Huntingtin-Antisense Promoter Activity | HEK293 HTT-AS promoter firefly luciferase reporter, 24 h; response scale: percent change from vehicle, -100% = no light | Potency, µM (series often up to 57.5 µM), hits mostly activators | 48,000 compounds, 0.24% hits | AID 1508624, 2021; further: nearly all actives have a fitted effect of over 55% in size
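Quantitative HTS used concentration series of up to 57.5 uM final on HEK293 luciferase reporter cells, 24 h at 37 degrees C. Readout was Dual-Glo firefly luminescence.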
Numbers stand for hits; – = inactive; ? = inconclusive; · = no result given; ! = not active in a repeat; [ ] = dose if it differs, or a comment. The full list was thinned out, with hits kept by preference. The call rests on the fitted dose curve; in most records, active means well fitted curve in the direction sought with a large enough effect; inconclusive means small, poorly fitted or top-dose-only effect, or another doubt; inactive means no such curve, though single readings can be large; an effect the other way counts as inactive or inconclusive.

SMILES | HTT promoter inh | NTMT1 inhibitor | HTT-AS act
Cc1[nH]c2ccccc2c1CCNCc1ccc(/C=C/C(=O)NO)cc1 | · | – | ·
C=C1[C@@H]2CC[C@@H]3[C@@](CCC4C(C(=O)O)(C(=O)O)C[C@@H](O[C@@H]5O[C@H](CO)[C@@H](O)[C@H](O)[C@H]5OC(=O)CC(C)C)C[C@]43C)(C2)[C@H]1O (stereo not given in full) | · | –[12.6 µM] | ·
O=C(Nc1cccc(Cl)c1)C1CCCN(c2nn3cc(-c4ccc(F)cc4)nc3s2)C1 (stereo not given) | 4µM | – | –
COc1cc(OC)cc(C(=O)Nc2ccc(Cl)c(-c3nc4ccc(N(C)C)cc4[nH]3)c2)c1 | · | – | ·
COc1ccc(C2CC(=O)N(CC(=O)Nc3ccc(C(F)(F)F)cc3)c3ccccc3S2)cc1 (stereo not given) | – | – | –
COc1ccc2sc(N(Cc3cccnc3)C(=O)c3ccc4c(c3)OCCO4)nc2c1 | 11µM | – | –
Fc1ccc(-c2noc3ncnc(NCCc4ccc(Cl)cc4)c23)cc1 | ? | – | –
COc1cc(C2CC(=O)N(Cc3cccc(F)c3)c3ccccc3S2)cc(OC)c1OC (stereo not given) | 20µM | – | –
COc1ccc(NCc2cccn2-c2nnc(N3CCC(C)CC3)s2)c(OC)c1 | ? | – | –
Cc1cc2c(c(=O)o1)C=C1CC[C@H]([C@H](C)Cn3cnc(=N)c4[nH]cnc43)C[C@@H]1O2 | · | – | ·
CC(C)(C)Nc1nc2cc(Cl)c(Cl)cc2nc1S(C)(=O)=O | · | – | ·
CCCCn1c(CNC(=O)c2ccc(OC)cc2)nnc1SCC(=O)Nc1ccc(OC)cc1 | – | ? | –
O=C(c1cc2ccc3cccnc3c2[nH]1)N1CCN(c2cccc(Cl)c2)CC1 | ? | – | –
Cc1ccc(NC(=O)/C(C#N)=C\c2ccc(-c3ccc(Cl)cc3)o2)c(C)c1 | – | – | –
CC(C)(C)NCCCNC(=O)c1cccc(Br)c1 | · | – | ·
CCOC(=O)c1ccc(NC(=O)CSc2nnc(CNC(=O)c3ccc(OC)cc3)n2CC)cc1 | – | 79µM | –
COc1ccc(CCNC(=O)c2c(C)nn(-c3ccc(F)cc3)c2-n2cccc2)cc1OC | 20µM | – | –
O=C1OC2(c3ccccc31)c1cc(Br)c(O)c(Br)c1Oc1c2cc(Br)c(O)c1Br | – | 50µM | –
COc1ccc(OC)c(CCNC(=O)c2c(C)nn(-c3ccc(F)cc3)c2-n2cccc2)c1 | ? | – | –
O=C(O)c1ccccc1C(=O)Nc1ccc(-c2ccccc2)cc1 | ? | 8.6µM! | –
Cc1ccc(-c2ccc(=O)n(CCNCCc3ccccc3)n2)cc1 | · | – | ·
Cc1ccc(S(=O)(=O)Nc2cnccc2C(=O)Nc2ccc(S(=O)(=O)Nc3nccs3)cc2)cc1 | · | – | ·
Cc1ccc(NS(=O)(=O)c2cc3c(cc2NC(C)C)NC(=O)CC3)cc1C | · | – | ·
C/C(=N\NC(=O)c1cccc(S(=O)(=O)N2CCOCC2)c1)c1cc(Cl)ccc1O | · | – | ·
CCCCOc1ccc(CNC(=O)c2cc3n(n2)CCCN(Cc2ccc(C)cc2)C3=O)cc1 | 25µM | – | –
SMILES | HTT promoter inh | NTMT1 inhibitor | HTT-AS act
CN[C@@H](C)C(=O)N[C@H](C(=O)N1CCC[C@H]1C(=O)Nc1sc(-c2ncco2)nc1-c1ccccc1)C1CCCCC1 | · | – | ·
FC(F)(F)c1ccccc1-c1nc(NCC23CC4CC(CC(C4)C2)C3)c2ccccc2n1 | · | – | ·
Cc1ccc(C)c(Cn2c(=O)n(CCCCC(=O)NCc3ccccc3Cl)c(=O)c3ccccc32)c1 | – | 79µM | –
CC1CC(=O)C2=C(O1)OC1(C)CCC3C(C)(C)C4OC4C(=O)C3(C)C1C2 (stereo not given) | · | – | ·
Cc1ccccc1C(=O)N1CCc2cc(-c3cccc(NC(=O)Cc4ccc5c(c4)OCO5)c3)ccc21 | · | – | ·
C/C(=C\c1csc(C)n1)[C@@H]1C[C@@H]2O[C@]2(C)CCC[C@H](C)[C@H](O)[C@@H](C)C(=O)C(C)(C)[C@@H](O)CC(=O)N1 | · | – | ·
O=C(CCc1ccccc1)c1c(O)c([C@@H]2O[C@H](CO)[C@@H](O)[C@H](O)[C@H]2O)c(O)c([C@@H]2O[C@H](CO)[C@@H](O)[C@H](O)[C@H]2O)c1O | · | –[12.6 µM] | ·

From PubChem BioAssay
